Experimental data from ChEMBL document CHEMBL3988442, “University of Dundee, Small-Polar-MMV Screening Library” (2021).
Hit rate of the full screen: of about 85,000 compounds, about 440 (0.52%) showed an effect of 50% or more. Only a selection was taken, and strong results are over-represented in it overall.

Assay: In vitro enzyme assay to detect hydrolysis of chlorophenol red-beta-D-[…] directly proportional to the number of Toxoplasma stably expressing beta-galactosidase
Assay type: functional, organism-based, Toxoplasma gondii
Set-up: scale not given: in the data most compounds retested in dose-response had high values

| Structure (SMILES) | Percent Effect (50 µM) [%] | Percent Effect (10 µM) [%] |
| --- | --- | --- |
| CC(C#N)CSc1ccccc1NCC(=O)NC1CCCCC1 (stereo unspecified) |  | -5.31 |
| CCNc1ncc(C(=O)N2CCCCC2)s1 | 3.681 |  |
| CC(C(=O)N1CCCC1)N1CCN(c2nc[nH]n2)CC1 (stereo unspecified) | 16.6 |  |
| CSCC[C@H](N)C(=O)N(C)Cc1ncc(Cl)n1C | -3.024 |  |
| COc1ccccc1Nc1nc2c(C)nn(C)c2c(=O)n1C |  | 9.981 |
| CCc1noc(CC)c1CNC(=O)Nc1cccc([S+](C)[O-])c1 (stereo unspecified) |  | 5.882 |
| Cn1nnnc1SCCNC(=O)c1cccc2ccnn12 |  | -7.372 |
| N[C@H]1CC[C@@H](n2cc(Br)cn2)CC1 | 5.491 |  |
| Cc1nc(N2CCN(C(=O)C3CCCC3)CC2)c2c(n1)c(C)nn2C |  | -37.24 |
| CC(C)NC(C1CCNCC1)[C@H]1C[C@H](O)C1 (stereo partly specified) | 23.17 |  |
| Cc1n[nH]c(C)c1C(NC(N)=O)c1ccccc1 (stereo unspecified) | 2.289 |  |
| COc1cccc(NC(=O)CN2CCCNCC2)c1 | -7.679 |  |
| CCOc1ncccc1C(=O)N1CCCN(CC)CC1 | 8.353 |  |
| CC(CNC(=O)c1cncc(Br)c1)N1CCCC1 (stereo unspecified) | 12.86 |  |
| CC(C)CNc1nc(C(=O)/N=c2\[nH]nc(C(C)(C)C)s2)cs1 |  | 0.3064 |
| Cc1cc(C(=O)Nc2ccc3c(c2)CC(=O)N3)c(C)o1 | 62.73 |  |
| CSCC(CCO)NC(=O)c1cccc(Cl)c1F (stereo unspecified) |  | -4.915 |
| CNCC(=O)Nc1cc(Cl)c(OCCOC)c(Cl)c1 | -0.6689 |  |
| CCc1nccn1CCNC1CCN(c2nc3ccc(Cl)cc3s2)CC1 |  | 59.54 |
| Cc1[nH]/c(=N\C(=O)c2csc(NC3CCCC3)n2)sc1C |  | 89.34 |
| CC(=O)N(C)C1CCNCC1 | -2.944 |  |
| O=C1NCCOc2ccc(Br)cc21 | -18.86 |  |
| Cc1cc(CN)nc(N(C)C)n1 | 87.02 |  |
| O=C(NCc1cccnc1)c1cn(CCc2ccccc2)nn1 |  | 7.216 |

| Structure (SMILES) | Percent Effect (50 µM) [%] | Percent Effect (10 µM) [%] |
| --- | --- | --- |
| Cc1nc2c(c(NCc3cnc4c(c3)CCC4)n1)CNC2 |  | -1.27 |
| CN1C(=O)c2ccc(C(=O)N(Cc3cnn(C)c3)C3CC3)cc2C1=O |  | -5.009 |
| CN1CCc2[nH]nc(C(=O)N3CCC4(CCCO4)CC3)c2C1 |  | 1.903 |
| Cc1nc(N2CCN(c3ccccc3)CC2)c2c(n1)c(C)nn2C |  | 52.19 |
| CN(Cc1cccnc1)C(=O)c1cccc(Cl)c1 | 11.97 |  |
| C=C(C)CNc1nc2nonc2nc1NCCOC | 14.38 |  |
| COc1c(N)c(C)nn1C | 95.49 |  |
| Cn1nnc(NC(=O)c2ccc(C#N)cc2F)n1 | -8.268 |  |
| CC(C)Nc1oc(-c2ccc(S(=O)(=O)N(C)C)o2)nc1C#N |  | -12.9 |
| N#Cc1ccnc(SCC(=O)Nc2ccncc2)c1 | 98.13 |  |
| N[C@H]1CN(CC(=O)N2CCCCC2)C[C@@H]1C1CC1 | 3.394 |  |
| CN1Cc2cc(O)ccc2C1=O | 4.771 |  |
| O=C(c1ccc(O)nc1)N1CCCCCCC1 | -10.69 |  |
| Cc1ccc(-c2cc(C(=O)NCCC3=CCCCC3)[nH]n2)o1 |  | 28.69 |
| COCCn1cc(CNC(=O)NCC(F)F)cn1 | -9.663 |  |
| Cc1nc(CC(=O)NCCN2CCNC2=O)c(C)s1 | -2.42 |  |
| CCn1cc(CN(C)S(=O)(=O)c2ccc(Cl)cc2)cn1 |  | 4.304 |
| CCCC(C(=O)OCC)S(N)(=O)=O (stereo unspecified) | -4.644 |  |
| CNS(=O)(=O)N1CCc2ccccc2C1 | 30.15 |  |
| O=C(NCCc1nnc[nH]1)C1SCCc2ccccc21 (stereo unspecified) | -20.61 |  |
| CC(=O)c1cccc(OCC(=O)Nc2cc(C)on2)c1 | 98.67 |  |
| c1ccc(OCC2CC3(CCN(Cc4ccncc4)CC3)CO2)nc1 (stereo unspecified) |  | -2.51 |
| CC1CCC(N(C)C(=O)Cn2cccn2)CC1 (stereo unspecified) | -1.84 |  |
| COCC(C)NC(=O)CCn1cnc2sccc2c1=O (stereo unspecified) | -6.543 |  |

| Structure (SMILES) | Percent Effect (50 µM) [%] | Percent Effect (10 µM) [%] |
| --- | --- | --- |
| CCc1nc(NCCCn2cccn2)c2c(n1)c(C)nn2C |  | 7.651 |
| COCc1nnc(-c2ccc3c(c2)OCO3)o1 | 23.78 |  |
| Cc1ccc(C(=O)Nc2c(C(=O)N(C)C)nn(C)c2C)cc1 |  | 18.52 |
| COCCNC(=O)c1cn(CC2CCCNC2)nn1 (stereo unspecified) | -4.648 |  |
| CSCc1ccc(C(=O)N(C)Cc2cnccn2)o1 | 98.35 |  |
| CCCC(=O)N1CCN(C(=O)NCC)CC1 | 54.38 |  |
| NCc1ccc(CO)cc1 | 0.7244 |  |
| c1cc(-c2cnccn2)cc(-c2ccn(CCCN3CCCCC3)n2)c1 |  | -3.188 |
| CN1CCCN(C(=O)c2ccc(N(C)C)cc2F)CC1 | -3.403 |  |
| Cc1ccc(-c2cc(C(F)(F)F)nc(N3CCOCC3)n2)s1 |  | -3.229 |
| Cc1ccc(CN(CCCn2ccnc2)Cc2c[nH]cn2)s1.O=C(O)CC(O)(CC(=O)O)C(=O)O |  | 27.23 |
| O[C@@H]1CCC[C@H]1n1cccn1 | 27.87 |  |
| Cc1nn(C)cc1-c1cc(C(F)(F)F)nc(NC2CCCCC2)n1 |  | 1.393 |
| CCCn1nc2c(cc1=O)CN(c1ncnc3sccc13)CC2 |  | 8.636 |
| CCN(C1CC1)S(=O)(=O)c1ccc(OC)c(C(N)=O)c1 | -4.702 |  |
| Cc1nn(C)cc1C(C)NC(=O)CNc1ccccc1 (stereo unspecified) | -0.7115 |  |
| Cc1cc(=O)n2c3c(cc(S(=O)(=O)NC4CC4)cc13)CCC2 |  | 88.28 |
| CC(C)NC(=O)C(C)n1cncn1 (stereo unspecified) | 7.173 |  |
| CN(C)c1ccc(NC(=O)N2CCSCC2)cn1 | -21.27 |  |
| COc1ccccc1NCC(=O)NCC(C)(O)C(C)C (stereo unspecified) | 0.7495 |  |
| CCn1cc(N2Cc3nc(N)ncc3C2=O)cn1 |  | 10.4 |
| CSc1ccc(CNc2ccn(CCC(N)=O)n2)cc1 | -4.331 |  |
| CCCc1nc(NCCCO)c2c(n1)c(C)nn2CC |  | 3.108 |
| CC(C)c1nc(CN2CCCC3(CCNC3)C2)co1 (stereo unspecified) | -11.26 |  |

| Structure (SMILES) | Percent Effect (50 µM) [%] | Percent Effect (10 µM) [%] |
| --- | --- | --- |
| O=C(NCCCN1CCCC1=O)c1ccc(-n2ccc3ccccc32)s1 |  | 17.83 |
| CCc1ccc(CN(CCCn2ccnc2)Cc2ccc(C)s2)o1.O=C(O)CC(O)(CC(=O)O)C(=O)O |  | 5.317 |
| Cc1cccc(OCc2ccc(C(=O)N3N=CCC3(O)C(F)(F)F)o2)c1 (stereo unspecified) |  | 93.63 |
| Cc1ccc(C)c(-c2[nH]c3ccccc3c2C(=O)O)c1 |  | 7.079 |
| COC(=O)c1cnc2[nH]nc(C)c2c1 | 55.45 |  |
| C1CC(C2CNC2)CO1 (stereo unspecified) | 5.994 |  |
| CCn1c(NCc2ccccc2)nc2c(C)nn(C)c2c1=O |  | 72.53 |
| CCC(=O)N1CCN(c2nc(C)nc3c(C)nn(C)c23)CC1 |  | 56.36 |
| CC(=O)Nc1ncc(S(=O)(=O)Nc2ccc(C)cc2)s1 |  | 70.91 |
| CCc1nc(Nc2ccc(C(=O)NC)cc2)c2c(n1)c(C)nn2CC |  | 64.18 |
| CCN(Cc1nonc1C)C(=O)Cn1nc(C(F)(F)F)cc1C1CC1 |  | 53.8 |
| Cl.NC(CC1CCCC1)c1ccccc1 (stereo unspecified) |  | -47.66 |
| CC(=O)Nc1nc2c(s1)CCCC2 | -6.719 |  |
| CCc1ccc(NC(=O)C(C)Nc2cccc3c2OCCO3)cc1 (stereo unspecified) |  | 82.59 |
| CC(=O)c1ccc(Br)o1 | 1.756 |  |
| Cc1ccc(NC(=O)CCCNC(=O)C2CC2)cc1 | 98.6 |  |
| CCNC(=O)N1CCNCC1 | 13.83 |  |
| CCc1cccc(NC(=O)C2CCCN(C(C)=O)C2)c1 (stereo unspecified) | 4.153 |  |
| CCC(=O)N1CCCN(C(=O)C(N)C(C)(C)C)CC1 (stereo unspecified) | 9.824 |  |
| Cc1nn(C)c2c(=O)n(Cc3ccc(F)cc3)nnc12 |  | 62.42 |
| COCC(NC(=O)CNc1ccccc1)C(C)C (stereo unspecified) | 18.12 |  |
| N#Cc1cccc(CS(=O)(=O)NC(Cc2ccccc2)C(N)=O)c1 (stereo unspecified) |  | -7.673 |
| CCOc1cccc(OCCNCCN)c1 | 3.655 |  |
| Cn1cc(CN2C[C@@H]3COC[C@H](C(=O)Nc4cccnc4)[C@@H]3C2)cn1.O=C(O)C(F)(F)F.O=C(O)C(F)(F)F |  | 79.48 |

| Structure (SMILES) | Percent Effect (50 µM) [%] | Percent Effect (10 µM) [%] |
| --- | --- | --- |
| Cc1nc(C2CCCN2CC(=O)NCCc2ccsc2)no1 (stereo unspecified) |  | 7.324 |
| O=C(CCOc1cccc(F)c1)N1CCCC(n2cncn2)C1 (stereo unspecified) |  | -5.343 |
| OC[C@@H]1CCCN1c1nccc(-c2c[nH]nc2-c2ccncc2)n1 |  | -24.25 |
| CCN(CC)CC(N)=O | -6.066 |  |
| C=C(Br)CN1CCN(CCNC(=O)C2CCC2)CC1 | -27.84 |  |
| O=C(NCC(O)C1CC1)c1cccnc1C(F)(F)F (stereo unspecified) | -5.668 |  |
| CC(=O)Nc1ncc(S(=O)(=O)Nc2cccc(F)c2)s1 |  | 67.14 |
| CN(CCC(N)=O)Cc1ccc(Cl)s1 | -3.537 |  |
| CNC(C)CCNC(=O)c1cc(C)nn1C (stereo unspecified) | -4.64 |  |
| Cc1nn(C)c2c(=O)n(CC(=O)Nc3cc(Cl)cc(Cl)c3)nnc12 |  | -3.347 |
| COC[C@@H]1CCC[C@@]12CN(Cc1ccco1)CCO2.O=C(O)C(F)(F)F |  | -11.03 |
| CC(=O)c1c(C)cccc1NCC(=O)N(C)C | -19.59 |  |
| O=C(NCCN1CCOCC1)c1ccc(-n2ccc3ccccc32)s1 |  | -1.22 |
| CCn1ncnc1C(C)NC(=O)c1cc(Cl)ccc1F (stereo unspecified) | 1.166 |  |
| N#Cc1c(Cl)nsc1NCC1(c2ccccc2)CCC1 |  | 79.2 |
| CCn1c(NCc2cccnc2)nc2c(C)nn(C)c2c1=O |  | 57.44 |
| CCCOC(C)C(=O)NCCc1noc(CO)n1 (stereo unspecified) | -15.52 |  |
| O=C(Nc1nc2c(s1)CN(C(=O)NCc1cccs1)CC2)C1CC1 |  | 2.193 |
| COCCN(C)Cc1ccnc(N)c1 | -7.11 |  |
| CN(Cc1ccccc1)C1(C(=O)O)Cc2ccccc2C1 |  | -0.5507 |
